KB-V1 cytotox – KB-V1 MDR subline cytotoxicity. 400,000 tested, 3.4% active. KB-V1 MDR cells viability, CellTiter-Glo, 72 h. Potency, µM (highest dose often 46.1 µM), most hits filed as cytotoxic; further: on the % scale 0 is the no-effect control and ±100 the full control effect; nearly all actives have a fitted effect of over 60% in size
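Cells of the MDR subline KB-V1 are plated, dosed with compound at multiple concentrations, and incubated 72 h at 37 degrees C; CellTiter-Glo is then added and luminescence read after 10 min.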
KB-3-1 cytotox – kills parental KB-3-1 adenocarcinoma cells. KB-3-1 viability, CellTiter-Glo ATP luminescence, 72 h. Potency, µM (top dose mostly 46.1 µM), usual class: cytotoxic. 400,000 tested, 1.4% active. AID 1347075; further: on the % scale 0 is the no-effect control and ±100 the full control effect; nearly all actives have a fitted effect of over 60% in size
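Viability of parental KB-3-1 cells, measured by CellTiter-Glo luminescence, followed a 72 h incubation at 37 °C with pinned compounds in phenol-red-free DMEM containing 10% FBS.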
SW480 rerep – inducers of DNA re-replication in SW480 colon cancer cells; SW480 DNA re-replication, Hoechst DNA content imaging, 48 h; Potency, µM (titrated, usually from 46.1 µM), inactives show at the highest dose re-replication activation, hits mostly activators; 340,000 tested, 1.8% active; further: % of control where 0% means no effect; nearly all actives have a fitted effect of over 55% in size
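Cells (250 per well) received 23 nL compound or DMSO by pin tool and were kept 48 hr at 37 C, 5% CO2. Nuclei were then stained with Hoechst for 40 min and scanned for DNA content.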
MCF10A rerep – induces DNA re-replication in MCF 10a normal breast cells | MCF 10A DNA re-replication, Hoechst nuclear intensity, 48 h | Potency, µM (doses to about 46.1 µM), without a hit: at the highest dose activity, positive = re-replication, hits mostly activators | 350,000 tested, 2.9% active; further: % of control where 0% means no effect; nearly all actives have a fitted effect of over 50% in size
ELG1 repair inh – ELG1-dependent DNA repair inhibition; HEK293T ELG1-luciferase reporter, luminescence, 16 h; DNA damage induced by 5-fluorouridine; Potency, µM (series often up to 46.1 µM), for the others: at the top dose activity change, negative = inhibition, hits mostly inhibitors; 330,000 tested, 2.3% active; further: on the % scale 0 is the no-effect control and ±100 the full control effect; nearly all actives have a fitted effect of over 55% in size
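Quantitative HTS, concentration-response format. 2,000 cells/well co-treated with 5-fluorouridine and compound, 16 hr in 5% CO2 at 37 °C; ONE-Glo luminescence read after 30 min.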
The depositor's hits bear a star; i = inactive; ? = inconclusive; . = no result given; ! = a repeat was not active; [ ] = remark or other dose. Only some compounds are listed: those with a hit (about 8.1% of all), similar ones and a draw of the others. The call rests on the fitted dose curve; in most records, active means well fitted curve in the direction sought with a large enough effect; inconclusive means small, poorly fitted or top-dose-only effect, or another doubt; inactive means no such curve, though single readings can be large; an effect the other way counts as inactive or inconclusive. Potency means the concentration at half of the fitted maximal effect.

SMILES | KB-V1 cytotox | KB-3-1 cytotox | SW480 rerep | MCF10A rerep | ELG1 repair inh
COc1ccc(CN(C)S(=O)(=O)c2c(C)noc2C)cc1OC | 18.4µM* | i | -2.4% | 2.8% | 1.6%
CCn1c(C(=O)NC2CCC(C)CC2)cc2sccc21 (stereo not drawn) | i | i | 11.9% | 8.6% | ?
Cc1ccc(S(=O)(=O)N(C)C)cc1NC(=S)NC(=O)C12CC3CC(CC(C3)C1)C2 | ? | 3.26µM* | -3.7% | 16.0% | 7.7%
CCCCNc1c(-c2ccc(SC3CCCCC3)cc2)nc2ccccn12 | 20.6µM*! | ? | 0.4% | ? | ?
O=C(Oc1c(-c2ccccc2)c(=O)n2c3c(cccc13)CC2)c1ccc(F)cc1 | i | i | -5.6% | 25.9µM* | ?
Cc1ccc(CNc2nc(N)c([N+](=O)[O-])c(NCc3ccccc3)n2)cc1 | i | i | -1.9% | ? | 1.4%
Cc1cc2oc(=O)cc(CN(C)Cc3cccc(F)c3)c2cc1C | i | i | ? | 6.5% | -1.6%
COc1cccc(CN2CC(C(=O)NCCn3cccn3)CCC2=O)c1 (stereo not drawn) | i | i | -11.9% | -1.1% | 0.5%
COc1ccc(C2OC(=O)CC2C(=O)NC2CCCC(C)C2C)cc1OC (stereo not drawn) | ? | i | 12.7% | 8.1% | -0.2%
CN(C)CCNC(=O)Cn1ccc2cc(S(=O)(=O)N3CCCCCC3)ccc21 | ? | i | -29.0% | -0.1% | 1.6%
NC(=S)N/N=C/c1ccc(C(F)(F)F)cc1 | 5.8µM* | 23.1µM* | . | ? | -4.5%
COc1ccc(Cl)cc1NC(=O)CN(C)C(=O)c1ccc(N2CCCCC2)c([N+](=O)[O-])c1 | ? | 14.6µM* | 4.3% | -1.7% | ?
Cn1c(SCC(=O)N/N=C/c2ccccn2)nnc1-c1ccccc1 | i | i | -48.1% | -19.6% | 1.4%
CS(=O)(=O)N1CCN(c2ccc(C(=O)NC34CC5CC(CC(C5)C3)C4)cc2[N+](=O)[O-])CC1 | i | i | -3.6% | -1.2% | 19.4%
COC(=O)c1cc(C(=O)N2CCOCC2)cc([N+](=O)[O-])c1 | i | i | -8.2% | -1.1% | -0.4%
COc1ccc(OC)c(C2=NS(=O)(=O)N(C)C(C(=O)Nc3ccc(F)cc3F)=C2)c1 | 13µM*! | i | 2.5% | 9.1% | -20.9%
COc1cc(/C(O)=C(\C#N)c2nc3ccccc3[nH]2)cc(OC)c1OC | i | i | ? | 14.6µM* | -6.2%
O=C(NCc1cccs1)C1CC(c2ccccc2O)=NO1 (stereo not drawn) | ? | 16.4µM* | 22.9% | 18.4µM* | 25.9%
S=C1SCN(Cc2cccnc2)CN1Cc1cccnc1 | ? | ? | ? | 13µM* | 23.1µM*
NC(=O)c1c(NC(=O)c2cccc(N3C(=O)CCC3=O)c2)sc2c1CCCCC2 | i | i | -30.1% | 0.5% | ?
CCCCCCc1cc2cc(C(=O)Nc3ccccc3)c(=O)oc2cc1O | 2.31µM* | i | 2.06µM* | ? | ?
CC1CCCN(C(=O)c2ccc([N+](=O)[O-])o2)C1 (stereo not drawn) | i | i | ? | 19.3% | -8.8%
COc1ccc(N2C(=O)/C(=C\c3ccco3)N=C2SCC(=O)N(C(C)C)C(C)C)cc1Cl | ? | i | 1.9% | 18.3% | 13µM*
CCc1cc2c(CN(C)Cc3ccccc3F)cc(=O)oc2cc1O | 11.6µM* | ? | ? | 18.4µM* | -16.8%
Cc1cc(=O)cc(C)n1-c1ccc(Br)cc1 | i | i | -1.9% | 0.6% | 1.4%
SMILES | KB-V1 cytotox | KB-3-1 cytotox | SW480 rerep | MCF10A rerep | ELG1 repair inh
O=C(CCn1nnc2ccccc21)N/N=C\Cc1ccccc1 | i | i | -0.6% | ? | -2.7%
COC(c1ccccc1)c1nnc(CCC(=O)NC2C3CC4CC(C3)CC2C4)o1 (stereo not drawn) | i | i | -2.1% | 1.0% | 8.7%
CNc1ccccc1C(C)(C)c1cc(-c2cccc([N+](=O)[O-])c2)no1 | i | i | ? | ? | 1.46µM*
COc1ccc(C(=O)C23CC4CC(C2)CC(C(=O)c2ccc(OC)cc2)(C4)C3)cc1 | i | i | 3.4% | -4.7% | 5.8µM*
Cc1ccc(/C(N)=N/OC(=O)CCc2ccccc2)cc1 | i | i | 7.8% | 7.31µM* | ?
N#Cc1c(-c2ccccc2)cc(-c2ccccc2)nc1SCC(O)CS(=O)(=O)Cc1ccc(Cl)cc1 (stereo not drawn) | i | i | . | . | .
COc1cc(NC(=O)c2oc3ccccc3c2C)ccc1NC(=O)c1ccco1 | i | i | 1.2% | 18.4µM* | -22.5%
O=C(NCc1cccnc1)c1cc(Sc2ccc(F)cc2F)nc2ccccc12 | i | i | -0.4% | ? | 20.6µM*
Cc1cc(-c2ccccc2)nc2oc(C(=O)NN)c(N)c12 | i | i | ? | ? | -8.0%
O=[N+]([O-])c1ccc(/C=N/N=C/c2ccc([N+](=O)[O-])o2)o1 | 8.2µM* | ? | 0.5% | 2.59µM* | ?
CSC1=NSC2=NC(=O)/C(=C\c3coc4ccccc4c3=O)C(=N)N12 | i | ? | -21.0% | ? | 14.1%
CCS(=O)(=O)N1CCN(c2ccc(C(=O)NC34CC5CC(CC(C5)C3)C4)cc2[N+](=O)[O-])CC1 | i | i | -10.8% | 15.7% | 23.1µM*
Cc1cc(C)cc(NC(=O)CN(C)S(=O)(=O)c2ccc3[nH]c4c(c3c2)CCCC4)c1 | i | i | . | . | .
COCCN(CC1CCCN(C2Cc3ccccc3C2)C1)C(=O)c1cccc(C)c1 (stereo not drawn) | i | ? | -0.1% | 0.9% | 6.8%
COc1cccc(CNC(=O)c2cccc(S(=O)(=O)N3CCN(c4ccc(F)cc4)CC3)c2)c1 | ? | i | 5.7% | 9.8% | ?
Cc1ccc(NC(=O)CSC2=C(C#N)C(c3ccco3)C3=C(CC(C)(C)CC3=O)N2)cc1 (stereo not drawn) | i | i | ? | 9.5% | ?
CN(Cc1ccccc1)c1nc2c(c(=O)[nH]c(=O)n2C)n1Cc1ccccc1 | 9.2µM* | i | -11.9% | ? | 16.6%
COc1ccccc1NC(=O)c1nn(-c2ccccc2)ccc1=O | i | i | -2.7% | ? | -12.5%
CC(=O)Nc1ccc(C=NN=C2c3ccccc3-c3ccccc32)cc1 | 18.4µM* | i | 0.5% | ? | .
CC[C@]12c3[nH]c4ccc(Cl)cc4c3CCN1C(=O)[C@@H](CC(=O)NCc1cccc(C(F)(F)F)c1)C[C@@H]2C(=O)N1CCN(C(=O)C2CC2)CC1 | i | i | 6.5% | ? | ?
CN1/C(=C\C(=O)c2cccnc2)C(C)(C)c2ccccc21 | ? | i | ? | 16.4% | -0.1%

Compound activity: PubChem BioAssay, National Center for Advancing Translational Sciences (NCATS)
